Assay outcomes as filed in PubChem.
Pol kappa inh-1: qHTS for Inhibitors of Polymerase Kappa; DNA polymerase kappa (Homo sapiens), Q9UBT6; purified Pol kappa, fluorescent DNA synthesis assay, 10 min; Potency, µM (titrated, usually from 107 µM), without a hit: at the highest dose activity, negative = inhibition, hits mostly inhibitors; 400,000 tested, 0.53% active; AID 588579, 2011; further: on the % scale 0 is the no-effect control and ±100 the full control effect
Target sequence (Q9UBT6 whole entry, looked up): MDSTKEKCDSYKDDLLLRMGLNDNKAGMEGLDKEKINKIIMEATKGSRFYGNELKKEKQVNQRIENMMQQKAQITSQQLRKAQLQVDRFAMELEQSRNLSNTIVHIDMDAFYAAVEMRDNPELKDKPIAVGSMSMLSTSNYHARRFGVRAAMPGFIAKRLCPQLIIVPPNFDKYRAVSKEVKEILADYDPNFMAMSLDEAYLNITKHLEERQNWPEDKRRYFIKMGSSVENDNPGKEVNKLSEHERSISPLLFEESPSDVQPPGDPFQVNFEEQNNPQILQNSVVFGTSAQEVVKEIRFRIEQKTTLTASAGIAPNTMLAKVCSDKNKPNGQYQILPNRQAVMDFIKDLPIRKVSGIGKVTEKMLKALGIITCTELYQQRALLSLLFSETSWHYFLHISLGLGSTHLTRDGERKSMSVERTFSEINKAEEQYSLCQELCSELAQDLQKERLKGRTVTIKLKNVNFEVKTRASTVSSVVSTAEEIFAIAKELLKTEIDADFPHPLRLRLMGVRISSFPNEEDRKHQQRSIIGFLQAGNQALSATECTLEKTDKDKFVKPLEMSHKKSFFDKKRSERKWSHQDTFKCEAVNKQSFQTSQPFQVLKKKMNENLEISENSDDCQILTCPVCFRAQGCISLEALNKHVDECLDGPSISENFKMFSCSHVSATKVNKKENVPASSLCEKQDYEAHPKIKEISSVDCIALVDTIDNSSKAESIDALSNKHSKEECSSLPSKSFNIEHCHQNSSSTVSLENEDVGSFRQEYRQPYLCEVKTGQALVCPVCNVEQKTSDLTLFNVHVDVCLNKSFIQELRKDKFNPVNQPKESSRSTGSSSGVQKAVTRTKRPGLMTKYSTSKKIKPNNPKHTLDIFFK
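Here, compound and 10 nM enzyme are combined for 15 min at room temperature; adding 50 nM substrate (final) starts DNA synthesis, tracked by fluorescence at 0 and 10 min against buffer-only wells.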
WRN helicase inh: qHTS for Inhibitors of WRN Helicase. Bifunctional 3'-5' exonuclease/ATP-dependent helicase WRN (Homo sapiens), Q14191. WRN helicase unwinding, fluorescent forked duplex, kinetic. Potency, µM (doses to about 114 µM), for inactives: top-dose activity change, negative = inhibition, hits mostly inhibitors. 360,000 tested, 0.46% active; further: on the % scale 0 is the no-effect control and ±100 the full control effect; nearly all actives have a fitted effect of over 55% in size
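Enzyme (20 nM final) and test compound sit together 15 min at room temperature before substrate addition. Substrate is a single-forked duplex oligonucleotide (100 nM) labelled with fluorophore and quencher, with 2 mM ATP; helicase unwinding raises red fluorescence, read kinetically.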
Pol beta inh: qHTS Assay for Inhibitors of DNA Polymerase Beta. P06746. Pol beta primer extension/strand displacement, fluorescence kinetic. Potency, µM (titrated, usually from 114 µM), without a hit: top-dose activity change, negative = inhibition, most hits filed as inhibitors. 340,000 tested, 1.3% active; further: on the % scale 0 is the no-effect control and ±100 the full control effect
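Reaction started by 50 nM substrate onto compound-treated Pol beta (10 nM, 15 min preincubation, room temperature); plates read at 0 min and 10 min. Normalized concentration-effect data fitted by four-parameter Hill equation.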
FEN1 inh: qHTS Assay for the Inhibitors of Human Flap endonuclease 1 (FEN1); P39748; Recombinant FEN1 flap cleavage, fluorescence, 15 min; Potency, µM (top dose mostly 114 µM), for the others: top-dose activity change, negative = inhibition, most hits filed as inhibitors; 390,000 tested, 0.35% active; further: on the % scale 0 is the no-effect control and ±100 the full control effect; nearly all actives have a fitted effect of over 65% in size
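Enzyme 10 nM, 15 min RT preincubation with compound; start with substrate 50 nM final; reads at 0 and 15 min; qHTS titration, four-parameter Hill fit.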
POLI inh: qHTS for Inhibitors of Polymerase Iota; AID 588590, 2011; Potency, µM (titrated, usually from 115 µM), without a hit: at the highest dose activity, negative = inhibition, hits mostly inhibitors; Pol iota fluorescent replication assay, 10 min; 390,000 tested, 1% active
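Fluorescent replication assay read twice, at 0 min and 10 min after adding 50 nM (final) substrate. Enzyme (10 nM) and compounds were first incubated 15 min at room temperature; enzyme-free buffer wells were negative controls.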
Pol eta inh-1: qHTS for Inhibitors of Polymerase Eta. DNA polymerase eta (Homo sapiens), Q9Y253. recombinant Pol eta, fluorescent DNA replication assay. Potency, µM (titrated, usually from 114 µM), for inactives: top-dose activity change, negative = inhibition, actives largely listed as inhibitors. 390,000 tested, 1.2% active; further: on the % scale 0 is the no-effect control and ±100 the full control effect
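Fluorescent replication assay: 50 nM final substrate added after a 15 min room-temperature compound preincubation with 10 nM enzyme. Signal taken at 0 min and again at 10 min.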
TbPGK inh: qHTS for inhibitors of Phosphogylcerate Kinase: Hit Validation Screen; shares compounds with Pol kappa inh-1; TbPGK coupled GAPDH assay, Kinase-Glo luminescence; Potency, µM (doses to about 57.5 µM), without a hit: at the highest dose activity change, negative = inhibition, actives largely listed as inhibitors; 500 tested, 79% active; AID 686980, 2013; further: on the % scale 0 is the no-effect control and ±100 the full control effect; nearly all actives have a fitted effect of over 65% in size
Pol iota confirm: qHTS for Inhibitors of Polymerase Iota: Confirmatory Assay for Cherry-picked Compounds; 1,500 tested, 77% active; Pol iota primer extension, TAMRA/BHQ fluorescence; shares compounds with Pol kappa inh-1; Potency, µM, most hits filed as inhibitors
Pol kappa inh-2: qHTS for Inhibitors of Polymerase Kappa: Confirmatory Assay for Cherry-picked Compounds; shares compounds with Pol eta inh-1; purified Pol-kappa, fluorescent strand-displacement substrate; Potency, µM, most hits filed as inhibitors; 920 tested, 76% active; AID 720501, 2013
Pol eta inh-2: qHTS for Inhibitors of Polymerase Eta: Confirmatory Assay for Cherry-picked Compounds; 2,600 tested, 64% active; Potency, µM, actives largely listed as inhibitors; AID 720502, 2013; shares compounds with Pol eta inh-1; Pol eta primer extension, TAMRA/BHQ fluorescence, 10 min
The depositor's hits bear a star; u = inconclusive; x = no result shown; [ ] = dose if it differs, or a comment. Only some compounds are listed: those with a hit (about 2.4% of all), similar ones and a draw of the others. The call rests on the fitted dose curve; in most records, active means well fitted curve in the direction sought with a large enough effect; inconclusive means small, poorly fitted or top-dose-only effect, or another doubt; inactive means no such curve, though single readings can be large; an effect the other way counts as inactive or inconclusive. Potency means the concentration at half of the fitted maximal effect.

SMILES | Pol kappa inh-1 | WRN helicase inh | Pol beta inh | FEN1 inh | POLI inh | Pol eta inh-1 | Pol iota confirm | Pol eta inh-2 | others
COc1ncc2nc(-c3ccc(Cl)cc3)c(=O)n(Cc3cccs3)c2n1 | 1%[60.1 µM] | x | x | x | x | x | x | x
CN1CCc2c(sc(NC(=O)CSc3ccccc3)c2-c2nc3ccccc3s2)C1 | -3%[60.1 µM] | x | 4% | 2% | 67% | -14% | x | x
Cc1cc(=O)oc2c3c(ccc12)OC/C3=N/N | -17% | -14%[11.6 µM] | 30% | 1% | u | u | 42* | 30* | Pol kappa inh-2=34*
COc1cc(Nc2ncc3c(n2)CCN(Cc2ccc(OC(C)C)c(OC)c2)C3)cc(OC)c1 | -6%[60.1 µM] | x | 11% | -5% | -6% | x | x | x
CC(=C\c1ccccc1)/C=C1/SC(=O)N(CCCC(=O)Nc2ccc(C(=O)O)cc2)C1=O | -7% | -8% | 24% | 0% | 12% | -3% | x | x
O=C(O)CCCN1C(=O)/C(=C/c2cn(-c3ccccc3)nc2-c2cccs2)SC1=S | u | 50µM* | 22µM* | -29% | 35µM* | 28µM* | 42* | 76*
Cc1ccnc2nc(C(=O)Nc3nnc(-c4ccc(Cl)cc4)o3)nn12 | u | -9%[11.6 µM] | u | -11% | u | u | 42* | u
Cc1cc(=O)oc2cc(NC(=O)COc3ccccc3[N+](=O)[O-])ccc12 | -19% | -35%[11.6 µM] | x | 13% | u | u | u | x
C=C(C)C(=O)Nc1cccc(C2=NOC3(C2)C[C@@H](C(N)=O)N(C(=O)c2cc([N+](=O)[O-])cc([N+](=O)[O-])c2C)C3)c1 (stereo partly drawn) | 50µM* | u | 20µM* | 1% | u | 13µM* | u | 19* | TbPGK inh=u
Cc1ccsc1C(=O)N/N=C/c1ccc2c(c1)OCO2 | -7% | -12% | -12% | -1% | -7% | -10% | x | x | TbPGK inh=18µM*
CC1=C(C(=O)N2CCN(c3ccc(Cl)cc3)CC2)C2(CCC(C)CC2)OC1=O (stereo not drawn) | -8% | x | -28% | 0% | -23% | x | x | x
O=C(O)Cc1ccc2c(c1)N(S(=O)(=O)c1cccs1)CC(C(=O)O)O2 (stereo not drawn) | -4% | 10% | 3% | -3% | 31% | 2% | x | x
Cn1cccc1-c1cc2n(n1)CCC(=O)N2CCCC(=O)NCc1cccc(Cl)c1 | -7%[60.1 µM] | x | -24% | -4% | 3% | -16% | x | x
O=c1[nH]/c(=C/c2ccc3c(c2)OCO3)c(=O)[nH]/c1=C\c1ccc2c(c1)OCO2 | 0% | x | x | -13% | -16% | x | x | x
O=C(O)c1cc(-c2ccc(/C=C3/SC(=S)N(Cc4ccccc4)C3=O)o2)ccc1Cl | 79µM* | u | 16µM* | -15% | 13µM* | 10µM* | 75* | 27*
COc1cccc(NC(=O)CN(C)C(=O)c2cc3c(s2)CCC3)c1 | 32µM* | u | x | -12% | 22µM* | 3.5µM* | 34* | 76*
CCOc1ccccc1NC(=O)Cc1csc(COc2cccc(C)c2)n1 | -18% | x | 1% | 0% | 11% | x | x | x
CCOc1cccc(C(c2c(C)n(C)n(-c3ccccc3)c2=O)c2c(C)n(C)n(-c3ccccc3)c2=O)c1OC | -11% | 0% | -3% | 20% | -1% | -20% | x | x
NS(=O)(=O)c1ccc(CCNC(=O)CCS(=O)(=O)c2ccc(Br)cc2)cc1 | -2% | u | 28µM* | 11% | 2% | 20µM* | 38* | 43*
O=C(CCN1CCCCCC1)c1ccccc1 | -7% | -19% | 0% | 6% | 0% | -8% | x | x
O=c1/c(=C\c2cccnc2)sc2nc3ccccc3n12 | -2% | -2% | -1% | -3% | -9% | -11% | x | x
Cc1ccc(C(=O)OCC(=O)NCc2ccco2)s1 | 79µM* | u | 22µM* | -12% | 28µM* | 22µM* | 42* | 67*
CC(=O)Nc1ccc(C(=O)/C=C/c2ccco2)cc1 | 45µM* | u | 25µM* | u | u | 25µM* | u | 38*
O=C(CNC(=O)c1ccccc1)OCC(=O)c1ccc2ccccc2c1 | -1% | x | x | 5% | 6% | x | x | x
CN1CCN(c2ncc3nc(-c4cccs4)c(=O)n(CCc4ccccc4)c3n2)CC1 | 0%[60.1 µM] | x | x | x | x | x | x | x
CCCCOc1ccc(C(=O)NCCc2csc3nc(-c4ccccc4F)nn23)cc1 | -14%[60.1 µM] | x | 5% | 9% | -2% | -22% | x | x
COc1ccc(OCCn2c(CCNC(=O)C3CCCCC3)nc3ccccc32)cc1 | -4% | x | x | -19% | 14% | x | x | x
CC(=O)N(O)c1ccc(/C=C2\C=Cc3ccccc32)cc1 | -5% | x | x | -19% | 12% | x | x | x
CCOC(=O)C1=C(C)N(C[C@@H]2CC[C@@H](Cc3ccc(-c4ccccc4)cc3)O2)C(=O)NC1c1ccc(SCc2ccco2)c([N+](=O)[O-])c1 (stereo partly drawn) | u | u | x | -24% | u | 13µM* | 60* | 48* | Pol kappa inh-2=17*
